# Screens from PubChem BioAssay.
# Only some compounds are listed: those with a hit (about 2.3% of all), similar ones and a draw of the others.
# TDP-43 yeast inh – qHTS of TDP-43 Inhibitors; TDP-43 expressing yeast growth rescue, BacTiter-Glo, 24 h; Potency, µM (highest dose often 46.1 µM), usual class: activators; 1.8% of 410,000 active; also: nearly all actives have a fitted effect of over 50% in size
#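 Readout is BacTiter-Glo luminescence of cell growth, so inhibitors register as activators. TDP-43-expressing yeast at OD600=0.02 in galactose medium, after raffinose pregrowth to mid-log, were incubated with compound for 24 hr at 30 deg C.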
# uPA surface inh – qHTS for Inhibitors of Cell Surface uPA Generation; cell surface uPA generation assay, qHTS; Potency, µM (top dose mostly 38.3 µM), usual class: inhibitors; 0.31% of 330,000 active; AID 540303, 2011; active = well fitted inhibition curve with a large enough effect; inconclusive = small, poorly fitted or top-dose-only effect; inactive = no such curve, though single readings can be large or run the other way; tested in mouse RAW 264.7 cells; also: nearly all actives have a fitted effect of over 55% in size
# aSyn rescue – qHTS of alpha-syn Inhibitors; 0.14% of 370,000 active; Potency, µM (doses to about 46.1 µM), most hits filed as activators; Yeast expressing alpha-synuclein, growth rescue, BacTiter-Glo, 24 h; also: nearly all actives have a fitted effect of over 65% in size
#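 Readout is rescue of growth in alpha-synuclein-expressing yeast, so inhibitors of toxicity appear as activators. Growth after 24 hr at 30 deg C in galactose medium is quantified by luminescence.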
# BCR signal inh – qHTS Assay to Find Inhibitors of Chronic Active B-Cell Receptor Signaling; Potency, µM (titrated, usually from 46.1 µM), most hits filed as inhibitors; ABC-DLBCL IkBa-CBG/CBR reporter, luminescence ratio, 4 h; 0.05% of 340,000 active; active = well fitted inhibition curve with a large enough effect in the signal ratio, with a control signal flat, not every such curve was filed as active; inconclusive = small, poorly fitted or top-dose-only effect, or effect the other way, or a change in a side signal; the % refers to the signal ratio
#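 Concentration-response series (up to 46 uM) were applied to TMD8 dual-reporter cells for 4 h at 37C with doxycycline. Green/red ratio, after filter-overlap correction, defined %Activity; red signal alone was normalised to basal cells and zero luminescence.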
# Abeta rescue – qHTS for compounds that reverse cellular toxicity of Amyloid beta (A-beta) peptide in yeast: Primary Screen. Potency, µM (highest dose often 46.1 µM), most hits filed as activators. AID 1347071, 2019. yeast expressing A-beta42, growth rescue, OD600, 48 h; response scale: 0% DMSO, 100% iron-clioquinol control. 0.063% of 410,000 active; also: nearly all actives have a fitted effect of over 55% in size
#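 Growth rescue measured by 600 nm absorbance after 48 h yeast culture at 30 C with compound. Values normalized between DMSO and an equimolar ferric chloride plus clioquinol control.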
# FUS yeast rescue – qHTS for Suppressors of FUS Proteinopathy: Primary screen using FUS-linked yeast assay | Potency, µM (series often up to 76.6 µM), usual class: activators | S. cerevisiae FUS-expressing, growth rescue, OD600, 24 h | 0.24% of 390,000 active; also: nearly all actives have a fitted effect of over 55% in size
#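 Absorbance at 600 nm, taken 24hr after compound addition, measured rescue of FUS-yeast growth at 30C. Induction used 2% galactose with seeding at OD 0.005. Controls: CP55940 from 92uM final, DMSO only.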
# Numbers stand for hits; - = inactive; ? = inconclusive; . = not tested or not shown; [ ] = dose if it differs, or a comment. Unless noted, calls follow the shape of the dose curve; as a rule, active = well fitted curve in the direction sought with a large enough effect; inconclusive = small, poorly fitted or top-dose-only effect, or another doubt; inactive = no such curve, though single readings can be large; an effect the other way counts as inactive or inconclusive.
SMILES,TDP-43 yeast inh,uPA surface inh,aSyn rescue,BCR signal inh,Abeta rescue,FUS yeast rescue
Cc1ccc(CC(=O)NCC2CCCCC2)cc1,-,?,-,-,-,-
C#CCOC(=O)Nc1cccn(Cc2c(Cl)cccc2Cl)c1=O,11µM,-,-,-,-,-
COc1ccccc1CNC(=O)c1ccc(OCc2c(C)noc2C)c(OC)c1,-,-,-,.,-,-
COc1ccc(O)c(-c2cc(-c3ccccc3Cl)[nH]n2)c1,17.8µM,-,-,?,-,-
Cc1ccc(SCc2ccc(C(=O)Nc3nccs3)o2)cc1,13µM,-,-,?,?,-
CCOC(=O)N1CCN(c2c(NCc3ccc(F)cc3)c(=O)c2=O)CC1,-,-,-,?,-,-
COc1ccc(C(CC(=O)N2CCCC2)C(C)C)cc1 (stereo unspecified),-,-,-,?,-,-
CC(C)(C)C(=O)N1CCN(c2nc3c(F)cccc3s2)CC1,?,.,.,?,-,-
COc1ccc(C(=O)Nc2ccc(Nc3ccccc3)cc2)cc1[N+](=O)[O-],?,-,?,?,-,-
COc1ccc(-n2nc(C(=O)NCC(=O)N3CC(C)CC(C)C3)c3ccccc3c2=O)cc1 (stereo unspecified),14.1µM,-,-,-,-,-
CCOC(=O)C1CCCN(c2nc(C)nc3c2oc2ccccc23)C1 (stereo unspecified),-,.,-,-,-,-
CCOc1ccc(/C=C/C2=Cc3c(sc(NC(=O)CSc4n[nH]c(N)n4)c3C#N)C(C)(C)C2)cc1,-,.,-,-,-,8.9µM
O=C(NCc1ccc2c(c1)OCO2)c1cnc2ccccn2c1=O,-,.,-,-,-,-
NS(=O)(=O)Nc1cccc2cccnc12,.,.,-,.,.,.
O=C1C=C(c2cc(F)ccc2F)C[C@@H](c2ccc(F)cc2)C1,22µM,-,-,-,-,-
O=C(N[C@@H]1C/C=C\C[C@H](CC(=O)N(CCO)Cc2ccccc2)C(=O)N[C@@H](Cc2ccccc2)COC1=O)OCC1c2ccccc2-c2ccccc21,-,?,-,-,-,32µM
O=C(c1ccc(F)cc1F)N1CCN(S(=O)(=O)c2ccc3c(c2)OCCO3)CC1,12.6µM,-,-,-,-,.
NC(=S)NN=C1CSSC1,20µM,.,2.8µM,.,?,-
S=c1nn[nH]n1C12CC3CC(CC(C3)C1)C2,7.94µM,-,-,?,-,-
N#Cc1cc2c(nc1SCC(=O)Nc1nccs1)CCCCC2,-,.,-,?,-,-
Cc1cccc(-c2nc(C)c(CCNC(=O)c3cccs3)s2)c1,16µM,.,-,.,-,-
O=C(Nc1ccon1)c1cc2c(s1)CCCCCC2,12.6µM,.,-,?,-,-
Nc1c(Cl)ncnc1N/N=C/c1ccc2ccccc2n1,?,-,6.31µM,?,-,-
Brc1cccc(Nc2nc(-c3cccnc3)cs2)c1,3.2µM,-,-,?,-,-
O=C(NCCC1=CCCCC1)C1CCN(C(=O)N2CCOc3ccc(Cl)cc32)CC1,28.2µM,.,.,.,?,-
SMILES,TDP-43 yeast inh,uPA surface inh,aSyn rescue,BCR signal inh,Abeta rescue,FUS yeast rescue
COc1ccc(NC(=O)N2C3CCCC2CC(NC(=O)C2CC2)C3)cc1 (stereo unspecified),-,-,-,-,-,-
Cc1ccc(Nc2c(-c3ccc(C)o3)nc3cnccn23)cc1,22µM,-,-,?,-,-
S=C(Nc1ccccc1)Nc1ccccc1-n1cccc1,?,-,-,-,13µM,-
COc1ccc(-c2csc(-n3cccn3)n2)cc1,10µM,-,-,?,-,-
Nn1c(SCc2cccc(Oc3ccccc3)c2)nnc1C(F)(F)F,?,-,-,-,-,-
O=C(CN(C(=O)OCC1c2ccccc2-c2ccccc21)[C@@H](Cc1ccccc1)C(=O)O)OCc1ccc(C(=O)NCc2ccccc2)cc1,.,.,.,.,.,25µM
C=Cc1ccc(Cn2c(C(=O)O)c(CNCc3ccc(F)cc3)c3ccc(C)cc32)cc1,-,.,.,.,-,31.6µM
CC(=O)c1ccc(NC(=O)N2CCCC(C(=O)c3ccc4c(c3)OCO4)C2)cc1 (stereo unspecified),-,-,-,-,-,-
COc1ccc(-c2csc(C(O)c3ccc(F)cc3)n2)cc1OC (stereo unspecified),22µM,.,-,.,-,-
CC(=O)N1CCc2c(sc3c2c(=O)n(-c2ccccc2Cl)c(=O)n3Cc2cccc(C)c2)C1,35µM,.,.,-,-,?
Cc1ccc(NC(=O)Cn2nc(N3CCN(c4ccccc4)CC3)ccc2=O)cc1F,17.8µM,.,.,.,-,?
COc1cccc(CNc2nc3cc(-c4ccccc4C)sc3c(=O)n2C)c1,18µM,.,?,.,-,?
COc1ccc(/C=C2\CCc3ccccc3C2=O)cc1O,14µM,-,-,?,-,-
CCCCCCCCN1C(=O)[C@H](CC(=O)NCc2ccc(OC)c(OC)c2)C[C@@]2(C(=O)OC)CC(C)(C)CC=C12,22µM,.,?,.,-,?
CCn1c(COc2ccc(C)cc2)nnc1SCC(=O)Nc1cc(OC)ccc1OC,13µM,-,-,-,-,?
Cc1ccnc2nc(C(=O)OCCOc3cccc(Br)c3)nn12,15.8µM,-,-,-,?,-
CC(=O)NC(c1cc(Cl)c2cccnc2c1O)C(C)C (stereo unspecified),.,3.16µM,.,-,-,-
CCOc1ccc(NC(=O)CC2C(=O)N(C)C(=S)N2Cc2ccco2)cc1 (stereo unspecified),-,-,-,-,-,.
CN(C)S(=O)(=O)c1cccc(C(=O)NCC(C)(C)CNC(=O)c2cccc(S(=O)(=O)N(C)C)c2)c1,-,-,-,?,-,-
COc1ccc([N+](=O)[O-])cc1NC(=S)NC(C)=O,-,-,-,-,-,-
CCN(C(=O)CSc1ccccn1)C1CCCCC1,?,-,-[1.84 µM],-,-,-
O=C(Nc1c2c(nn1-c1ccc([N+](=O)[O-])cc1)CS(=O)(=O)C2)C1CC1,-,-,-,-,-,-
Cc1ccc(-c2noc(CSc3nnc(C)n3-c3ccc(C)c(C)c3)n2)cc1,35.5µM,.,.,.,-,-
CNc1cncc(-c2c(OC)cccc2OC)n1,-,.,-,.,-,-
Cc1ccccc1-n1c(-c2csc3ccccc23)n[nH]c1=S,20µM,-,-,?,-,-
O=C(Nc1sc(-c2ccccc2)cc1C(=O)O)c1ccccc1,-,-,-,?,-,-
